According to the supplement of paper PMC6555819:

Tests used:
Test in all cases: PBM binding z-score (relative to random genomic background probes); higher = stronger binding; sequences stand for … in GC…GCGATTGACAGCGTAGAATGAAGG
[1] = system: FXR:RXRa (NR concentration 270 nM, RXRa partner concentration 90 nM)
Outline: (§1)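 Custom Agilent 4×180K protein-binding microarrays carried double-stranded probes. Their 34-nt variable regions held direct-repeat seeds, single-nucleotide variants, half-site ablations and random human genomic background sequences. Arrays were incubated 1 h with ligand-free nuclear receptor dimers in PBS pH 7.4, 2% milk, 0.02% Triton X-100, 1 mM DTT, 0.2 mg/mL BSA and 0.4 mg/ml salmon testes DNA. Antibodies against each partner (one per run) detected binding, and scanned fluorescence was regression-normalized. Binding z-scores use random background probes as reference.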

[2] = system: LXRa:RXRa (NR concentration 270 nM, RXRa partner concentration 90 nM)
Outline: as §1

[3] = system: LXRa homodimer (NR concentration 270 nM)
Outline: as §1

[4] = system: LXRb:RXRa (NR concentration 270 nM, RXRa partner concentration 90 nM)
Outline: as §1

[5] = system: LXRb homodimer (NR concentration 270 nM)
Outline: as §1

[6] = system: PPARa:RXRa (NR concentration 270 nM, RXRa partner concentration 90 nM)
Outline: as §1

[7] = system: PPARg:RXRa (NR concentration 180 nM, RXRa partner concentration 90 nM)
Outline: as §1

[8] = system: PPARg:RXRa 270nM:90nM, anti-RXR (NR concentration 270 nM, RXRa partner concentration 90 nM)
Outline: as §1

[9] = system: PPARg:RXRa 30nM:10nM, anti-RXR (NR concentration 30 nM, RXRa partner concentration 10 nM)
Outline: as §1

[10] = system: PPARg:RXRa 90nM:30nM, anti-RXR (NR concentration 90 nM, RXRa partner concentration 30 nM)
Outline: as §1

[11] = system: PPARg:RXRa DBDmut IVT, anti-RXR (DBD mutation: RXRa K156A/R161A, NR concentration 270 nM, RXRa partner concentration 90 nM)
Outline: as §1

[12] = system: PPARg:RXRa IVT, anti-PPARg (NR concentration 270 nM, RXRa partner concentration 90 nM)
Outline: as §1

[13] = system: PPARg DBDmut:RXRa IVT, anti-PPARg (DBD mutation: PPARg1 K132A/R137A, NR concentration 270 nM, RXRa partner concentration 90 nM)
Outline: as §1

[14] = system: PPARg DBDmut IVT, anti-PPARg (DBD mutation: PPARg1 K132A/R137A, NR concentration 270 nM)
Outline: as §1

[15] = system: PPARg homodimer (NR concentration 180 nM)
Outline: as §1

[16] = system: PXR:RXRa (NR concentration 270 nM, RXRa partner concentration 90 nM)
Outline: as §1

[17] = system: PXR homodimer (NR concentration 270 nM)
Outline: as §1

[18] = system: RARa:RXR (NR concentration 270 nM, RXRa partner concentration 90 nM)
Outline: as §1

[19] = system: RARa homodimer (NR concentration 270 nM)
Outline: as §1

[20] = system: RARb:RXRa (NR concentration 270 nM, RXRa partner concentration 90 nM)
Outline: as §1

Sequence	PBM binding z-score [1]	PBM binding z-score [2]	PBM binding z-score [3]	PBM binding z-score [4]	PBM binding z-score [5]	PBM binding z-score [6]	PBM binding z-score [7]	PBM binding z-score [8]	PBM binding z-score [9]	PBM binding z-score [10]	PBM binding z-score [11]	PBM binding z-score [12]	PBM binding z-score [13]	PBM binding z-score [14]	PBM binding z-score [15]	PBM binding z-score [16]	PBM binding z-score [17]	PBM binding z-score [18]	PBM binding z-score [19]	PBM binding z-score [20]
TGAATGAGGTTAACGATCAGGGAACGTGGCGTCG	1.98	1.82	-0.477	0.806	-0.194	3.2	2.41	2.48	0.951	1.83	2.53	2.98	0.909	0.129	0.132	0.809	-0.38	2.15	-0.0277	2.01
ATCGAAAGGCCGTGAGGTGAGTATACAGAAAGGC	0.424	0.135	-0.0346	-0.0132	-0.426	0.369	0.827	0.177	0.199	-0.0286	-0.822	0.492	0.487	1.17	-0.238	0.0278	-0.0636	0.885	0.0649	1.68
CCTTACGTGTCACGAGGTTATAGCACGACGAGCG	1.42	1.62	0.447	1.29	0.663	2.43	2.05	1.6	0.219	0.814	2.43	2.16	0.0495	0.563	1.81	1.5	0.447	1.97	0.817	1.78
TAGCCTAGGTCAGGGGCCAGTATACCACGCGAAC	1.76	1.34	-0.415	1.88	-0.376	2.61	2.83	2.96	0.91	2.43	0.374	2.32	0.429	0.131	0.542	0.506	-0.579	1.42	-0.0424	3.22
ACTATTAGTCGAGACGAGGGCAACCGATAGGTTG	-0.123	-0.246	-0.369	-0.122	-0.111	0.186	0.668	0.119	0.0913	0.381	-0.021	0.553	0.32	-0.276	0.0526	0.376	0.101	0.238	-0.112	0.812
CGTAAAAGTTCAACTAAGGTAACGTAAAGCACGC	6.53	5.88	4.08	3.97	1.96	4.78	2.86	3.53	1.02	2.58	0.183	1.6	1.17	1.06	2.7	4.97	2.61	3.8	1.67	5.13
ACTATTCGTTGAGACGAGGGCAACCGATAGGTTG	0.146	-0.0079	-0.194	0.132	0.215	0.431	0.548	0.366	0.255	0.115	0.199	0.823	1.01	0.89	0.322	0.447	0.0808	0.403	0.418	0.886
CGTCAAAGTTCAAGGTAACGTCACAGAAAGCAGC	6.25	5.64	2.77	3.46	1.24	4.71	4.58	5.27	2.34	4.03	0.574	2.31	1.5	0.322	2.9	4.33	2.43	3.98	1.32	5.18
ATATGTAGGTTAGCTGGGGTCATTCTGACTAGGC	4.61	5.75	3.4	4.86	1.32	5.07	5.36	5.24	2.82	4.48	7.04	6.37	3.34	2.13	2.71	6.41	3.72	5.57	1.37	2.88
CAAACTAGGTCACCGGAAGGTCAAACTCCGCATG	6.33	6.34	6.11	5.67	1.82	6.19	9.8	7.8	6.23	7.86	8.32	8.83	5.1	4.65	8.25	6.17	2.46	7.35	2.71	5.14
TCTATTAGTTGATTAGGGCAACGGAAACAGCGGA	0.551	0.44	0.103	0.473	0.812	0.801	0.284	1.99	3.35	3	2.04	1.27	0.436	0.954	0.288	0.192	0.475	0.276	0.743	0.963
GCTAGCAGGCCATTTGAGTCACTCAATGACGGGC	-0.524	-0.643	-0.699	-1.05	-0.622	-0.463	0.311	-0.7	-0.625	-0.728	0.829	-0.00694	-0.509	-2.18	-0.951	-0.369	-0.961	-0.381	-1.15	0.073
CCTAGTTGGTCATGAGGTCACACACCGGATATGA	4.57	4.17	2.56	4	0.753	4.65	4.15	4.5	2.25	3.46	2.85	4.41	1.13	0.4	4.56	5.34	2.23	5.4	2.94	4.14
CCTGCTAGGGCAATGGTCAGCTAAAGCAGCTCGC	-0.321	-0.261	-0.651	-0.809	-1.23	0.614	1.75	3.28	0.695	2.57	1.55	1.76	-1.07	-1.49	-0.322	-0.655	-0.95	-0.343	-1.1	1.15
